Experimental findings from PubChem BioAssay (EPA / NIEHS) are described below.

What is called AC50 is the concentration at which the activity in the assay is half-maximal.

SMILES strings stand for the structures. Inconclusive results are not listed. The source made the active and inactive calls. Rule for the calls, unless noted: active = hit-call score of the fitted dose curve at least 0.9, where 1 is the maximum; inactive = score below 0.9.

The target of assay [1] is Bile acid receptor (Homo sapiens) (UniProt Q96RI1). As to the kind of experiment: ATG_FXR_TRANS: Attagene TRANS-FACTORIAL HepG2 Assay for Farnesoid X Receptor (FXR) (AID 2282979; active = hit-call score of the fitted dose curve at least 0.9, where 1 is the maximum;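 note: hits raise reporter mRNA above DMSO so AC50 marks FXR activation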). Particulars: HepG2 Attagene TRANS FXR-GAL4 reporter transcription. In outline: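 Transient transfection of HepG2 with multiplexed GAL4-UAS reporter units; exogenous FXR-GAL4 chimera. Dose 24 h → TriZol RNA → oligo(dT) RT → PCR, 6-FAM primer extension, HpaI cut → CE. Gain vs DMSO.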

Assay [2] in a line: BSK_BT_PBMCCytotoxicity: PBMC Cytotoxicity Assessment in the BioMAP Diversity Plus: BT Assay (AID 2284225).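 Note: PBMC viability measured by Alamar Blue dye reduction fluorescence.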 The note with it: primary human B cells with PBMC. Summed up: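 75,000 cells/well; cpd 1 h → SEB + TSST-1 (20 ng/mL final each) → 90 h → Alamar Blue 6 h → fluor. 546/580 nm. DMSO = neg. control/baseline.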
Read-out in assay [3]: Secreted IgG (sIgG), gene 3500
As to the kind of experiment: BSK_BT_sIgG: BioMAP Diversity Plus: BT Assay for Secreted IgG (sIgG) Biomarker Activity (AID 2284226). Particulars: primary human B cells with PBMC. In outline: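 Secreted IgG from a human primary B cell–PBMC co-culture was measured by ELISA 24 hours after dosing, with DMSO defining baseline activity.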

Assay [4] can be described thus: BSK_BT_Bcell_Proliferation: Viability Assessment in the BioMAP Diversity Plus: BT Assay for B cell Proliferation (AID 2284227). The note with it: primary human B cells with PBMC. Summed up:
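Human B cell/PBMC co-culture; test chemical added; 72 h; TCA fix (10%), 0.1% SRB stain, A560 for total protein as a proliferation read-out; positive-direction fit vs DMSO baseline.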

Read-out in assay [5]: Interleukin 6 (IL6), IL6 (gene 3569)
As to the kind of experiment: BSK_BT_xIL6: BioMAP Diversity Plus: BT Assay for Interleukin 6 (IL6) Biomarker Activity (AID 2284228). Particulars: primary human B cells with PBMC. Summed up:
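B cells and peripheral blood mononuclear cells (human primary co-culture) were dosed with chemical, and after 24 h IL-6 released into the medium was measured by Luminex xMAP. Responses were analysed as gain of signal over DMSO control.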

Read-out in assay [6]: Interleukin 17A (IL17A), IL17A (gene 3605)
As to the kind of experiment: BSK_BT_xIL17A: BioMAP Diversity Plus: BT Assay for Interleukin 17A (IL17A) Biomarker Activity (AID 2284229). The note with it: primary human B cells with PBMC. Summed up: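 Secreted IL-17A was the measured endpoint, read by Luminex xMAP multiplex in supernatants of a human B cell/PBMC co-culture harvested 24 h after chemical dosing. Signal increase relative to DMSO defined activity.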

Read-out in assay [7]: Tumor necrosis factor (Homo sapiens) (UniProt P01375)
As to the kind of experiment: BSK_BT_xTNFa: BioMAP Diversity Plus: BT Assay for Tumor necrosis factor alpha (TNF-alpha) Biomarker Activity (AID 2284230). Particulars: primary human B cells with PBMC. Summed up: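 Read-out: Luminex xMAP quantitation of secreted TNF-alpha from a B cell/PBMC co-culture 24 h after compound addition. Signal analysed relative to DMSO vehicle, positive fitting direction.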

Read-out in assay [8]: Vascular cell adhesion molecule 1 (VCAM1), VCAM1 (gene 7412)
The assay can be described thus: BSK_MyoF_VCAM1: BioMAP Diversity Plus: MyoF Assay for Vascular cell adhesion molecule 1 (VCAM1) Biomarker Activity (AID 2284231). Particulars: primary human lung fibroblasts. Summed up: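 ELISA read-out of VCAM-1 on human lung fibroblasts 24 h after chemical treatment, with positive-direction curve fitting relative to DMSO controls. Parallel cultures were stained with sulforhodamine B for total protein to flag overt cytotoxicity.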

Read-out in assay [9]: Collagen III, COL3A1 (gene 1281)
The assay can be described thus: BSK_MyoF_CollagenIII: BioMAP Diversity Plus: MyoF Assay for Collagen III Biomarker Activity (AID 2284239). Particulars: primary human lung fibroblasts. Summed up: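 ELISA read-out of collagen III from human lung fibroblasts after 24 h of chemical treatment. The DMSO control served as negative control and baseline, with values fitted in the positive direction.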

Read-out in assay [10]: Interleukin 17F (IL17F), IL17F (gene 112744)
As to the kind of experiment: BSK_BT_xIL17F: BioMAP Diversity Plus: BT Assay for Interleukin 17F (IL17F) Biomarker Activity (AID 2284243). The note with it: primary human B cells with PBMC. Summed up:
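Compound was added to co-cultures of human B cells and PBMC. After 24 hours, IL-17F released into the medium was measured with LumineX xMAP technology. Responses were then fitted upward relative to DMSO.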

Read-out in assay [11]: Actin alpha 1 (ACTA1), ACTA1 (gene 58)
As to the kind of experiment: BSK_MyoF_ACTA1: BioMAP Diversity Plus: MyoF Assay for Actin alpha 1 (ACTA1) Biomarker Activity (AID 2284244). Particulars: primary human lung fibroblasts. In outline:
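Measured by ELISA: alpha-smooth muscle actin in human primary lung fibroblasts 24 h after dosing, with DMSO as baseline and upward signal change as the fitted direction.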

Read-out in assay [12]: Interleukin 2 (IL2), IL2 (gene 3558)
The assay can be described thus: BSK_BT_xIL2: BioMAP Diversity Plus: BT Assay for Interleukin 2 (IL2) Biomarker Activity (AID 2284245). The note with it: primary human B cells with PBMC. Summed up: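 Secreted interleukin-2 from human B cell/PBMC co-cultures, measured 24 h post-dosing by Luminex multiplex immunoassay. Upward-direction curve fitting against DMSO baseline.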

Read-out in assay [13]: Basic fibroblast growth factor (bFGF), FGF2 (gene 2247)
The assay can be described thus: BSK_MyoF_bFGF: BioMAP Diversity Plus: MyoF Assay for Basic fibroblast growth factor (bFGF) Biomarker Activity (AID 2284246). Particulars: primary human lung fibroblasts. In outline:
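In this multiplexed cell system, lung fibroblasts (human primary) receive test chemical for 24 h before ELISA detection of bFGF; DMSO defines baseline and the analysis direction is positive.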

Read-out in assay [14]: Collagen IV, COL4A1 (gene 1282)
As to the kind of experiment: BSK_MyoF_CollagenIV: BioMAP Diversity Plus: MyoF Assay for Collagen IV Biomarker Activity (AID 2284247). Particulars: primary human lung fibroblasts. Summed up:
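Activity is scored as a signal increase over DMSO in an ELISA for Collagen IV, measured on human lung fibroblasts at 24 h after chemical treatment. Cytotoxicity is checked in parallel cultures by sulforhodamine B total-protein staining.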

Read-out in assay [15]: Interleukin-8 (IL8), CXCL8 (gene 3576)
As to the kind of experiment: BSK_MyoF_IL8: BioMAP Diversity Plus: MyoF Assay for Interleukin-8 (IL8) Biomarker Activity (AID 2284261). The note with it: primary human lung fibroblasts. Summed up: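 IL-8 levels were measured by ELISA in human lung fibroblasts harvested 24 h after compound addition. Responses were analysed as gain of signal over the DMSO baseline.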

Read-out in assay [16]: Decorin, DCN (gene 1634)
The assay can be described thus: BSK_MyoF_Decorin: BioMAP Diversity Plus: MyoF Assay for Decorin Biomarker Activity (AID 2284265). The note with it: primary human lung fibroblasts. In outline:
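Compound is added to lung fibroblast cultures; cells incubate 24 h; decorin is then measured by ELISA; the response is analysed upward against DMSO controls.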

The nature of assay [17]: BSK_MyoF_SRB: Viability Assessment in the BioMAP Diversity Plus: MyoF Assay (AID 2284267).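 Note: total protein by SRB absorbance in parallel cultures as cytotoxicity measure.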 Particulars: primary human lung fibroblasts. Summed up:
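Cytotoxicity in primary human lung fibroblasts is gauged by SRB total-protein staining 24 h after dosing, with DMSO as the negative control.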

The nature of assay [18]: CCTE_Harrill_HTTr_Viability_MCF7: CCTE's 6-hour Cell Viability Assessment for the High-Throughput Transcriptomics (HTTr) Platform, in MCF-7 cells cultured in DMEM + 10% fetal bovine serum, Harrill Lab (AID 2284010). Summed up: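 Viability measured through PI dye exclusion by high-content imaging at 6 h post-dosing.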
Assay [19] in a line: CCTE_Harrill_HTTr_Apoptosis_MCF7: CCTE's 6-hour Apoptosis Assessment for the High-Throughput Transcriptomics (HTTr) Platform, in MCF-7 cells cultured in DMEM + 10% fetal bovine serum, Harrill Lab (AID 2284011). Summed up:
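MCF-7 (DMEM + 10% FBS), 384-well; 8-pt dilution series, 6 h chemical exposure; caspase-3/7 activation via CellEvent Caspase 3/7 Green, HCI; bidirectional fit vs DMSO.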

Read-out in assay [20]: Plasminogen activator inhibitor-1 (PAI1), SERPINE1 (gene 5054)
The assay can be described thus: BSK_MyoF_PAI1: BioMAP Diversity Plus: MyoF Assay for Plasminogen activator inhibitor-1 (PAI1) Biomarker Activity (AID 2284256).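 For outcome: PAI-1 protein level measured by ELISA in fibroblast cultures; PAI-1 read 24 h after compound addition.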 Particulars: primary human lung fibroblasts. In outline:
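Primary human lung fibroblasts are dosed and incubated 24 h. PAI-1 is then measured by ELISA, while parallel cultures undergo SRB staining for overt cytotoxicity. Increases over DMSO define activity.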

Sequence of Bile acid receptor (Homo sapiens) (Q96RI1 whole entry, looked up, the tested form may be a part): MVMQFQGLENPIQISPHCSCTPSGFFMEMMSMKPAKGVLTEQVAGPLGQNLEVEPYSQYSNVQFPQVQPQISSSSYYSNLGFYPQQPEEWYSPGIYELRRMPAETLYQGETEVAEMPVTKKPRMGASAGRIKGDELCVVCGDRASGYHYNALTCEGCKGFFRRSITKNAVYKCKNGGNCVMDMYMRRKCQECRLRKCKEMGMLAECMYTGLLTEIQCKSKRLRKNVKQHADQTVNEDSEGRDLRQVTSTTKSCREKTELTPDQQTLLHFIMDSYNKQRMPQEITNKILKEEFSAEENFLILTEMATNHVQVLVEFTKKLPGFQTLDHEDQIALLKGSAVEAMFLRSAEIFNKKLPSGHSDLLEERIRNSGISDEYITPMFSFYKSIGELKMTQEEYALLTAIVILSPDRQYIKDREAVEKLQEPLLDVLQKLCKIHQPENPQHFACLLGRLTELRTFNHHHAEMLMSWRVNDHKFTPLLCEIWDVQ
Sequence of Tumor necrosis factor (Homo sapiens) (P01375 whole entry, looked up): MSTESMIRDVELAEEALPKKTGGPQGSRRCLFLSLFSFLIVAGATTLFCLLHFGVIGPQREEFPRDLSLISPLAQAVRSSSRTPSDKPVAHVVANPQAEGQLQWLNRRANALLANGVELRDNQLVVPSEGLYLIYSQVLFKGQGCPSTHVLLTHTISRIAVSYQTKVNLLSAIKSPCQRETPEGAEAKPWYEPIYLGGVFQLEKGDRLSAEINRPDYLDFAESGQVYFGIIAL

Regarding `CCCCCCCCCCCC#N`, the molecule was classed as inactive in assay [1], in [2], in [3], in assay [4], in [5] and in assay [6]. Further, the outcome in [7], in [10], in [12], in assay [14], in assay [15] and in assay [16] was inactive. The AC50 in [8] was 30.7 µM (active); in [9], 29.6 µM (active); in assay [11] it was 26.5 µM (active); in [13] it was 32.9 µM (active); in assay [17] it was 30.5 µM (active).

As to `N#CCCCCC#N`, the outcome in [18] and in [19] was inactive.

`Oc1ccc(C2(c3ccc(O)cc3)c3ccccc3-c3ccccc32)cc1`: the molecule was called inactive in [1].

In the case of `CCCC=NO`, the molecule was called inactive in assay [1].

Consider `O=[N+]([O-])C=Cc1ccccc1`, for which the AC50 in [2] is 7.36 µM (active); in assay [3] it was 5.7 µM (active); in assay [4] it was 6.33 µM (active); in [5], 5.28 µM (active); in assay [6], 5.44 µM (active); in assay [7], 8.35 µM (active). The AC50 was 11.1 µM (active) in [8]; 13.8 µM (active) in assay [9]; 5.05 µM (active) in assay [10]; 12.3 µM (active) in [11]; 6.08 µM (active) in assay [12]; 11.9 µM (active) in [13]. For the same molecule, the AC50 in [14] was 3.97 µM (active); in assay [20], 12.3 µM (active); in assay [15] it was 9.76 µM (active); in [17] it was 20 µM (active). Moreover, the result in [16] was inactive.

For the molecule `C[C@]12CC[C@H]3[C@@H](CC[C@@]45O[C@@H]4C(O)=C(C#N)C[C@]35C)[C@@H]1CC[C@@H]2O`, the outcome in assay [18] and in assay [19] was inactive.

Consider `CC(C)(c1cc(Cl)c(O)c(Cl)c1)c1cc(Cl)c(O)c(Cl)c1`, for which the outcome in [2], in assay [3], in [4], in assay [5], in assay [6] and in assay [7] was inactive. In addition, the outcome in assay [10], in [12], in assay [14] and in assay [16] was inactive. In addition, the AC50 in [9] was 9.8 µM (active); in assay [11], 6.18 µM (active); in assay [13] it was 30.9 µM (active); in assay [20] it was 9.2 µM (active); in assay [15], 34 µM (active); in assay [17] it was 16.5 µM (active).

As to `O=C=Nc1ccccc1`, the outcome in assay [18] and in [19] was inactive.

Regarding `CN(N=O)c1ccccc1`, in assay [1], the result was inactive.

For `C=CCN(CC=C)C(=O)C(Cl)Cl`, the result in assay [18], in [19], in assay [2], in assay [3], in assay [4] and in [5] was inactive. The result in [6], in assay [7], in assay [8], in assay [9], in assay [10] and in assay [11] was inactive. In addition, the result in assay [12], in [13], in assay [14], in assay [20], in [15] and in assay [16] was inactive. Also, the outcome in [17] was inactive.

Turning to `CCc1cccc(C)c1N(C(=O)CCl)[C@@H](C)COC`, the outcome in assay [18] and in assay [19] was inactive.

In the case of `CCc1cc(C)cc(CC)c1-c1c(OC(=O)C(C)(C)C)n2n(c1=O)CCOCC2`, the result in assay [18], in [19], in assay [2], in assay [3], in [4] and in [5] was inactive. Moreover, the result in assay [6], in assay [7], in [8], in assay [9], in [10] and in [12] was inactive. Further, the result in [13], in [14], in [20], in [15], in assay [16] and in [17] was inactive. Besides, in assay [11], the AC50 was 20 µM (active).

As for `CC(C)C(=O)Cl`, the molecule was classed as inactive in assay [1].

For the molecule `Clc1ccc(-c2ccccc2)cc1`, the molecule was classed as inactive in [1], in assay [18], in assay [19], in assay [2], in assay [3] and in assay [4]. Also, the result in assay [5], in assay [6], in [7], in assay [8], in [9] and in assay [10] was inactive. Besides, the outcome in [11], in assay [12], in assay [13], in assay [14], in [15] and in assay [16] was inactive. Also, the result in assay [17] was inactive. Also, the AC50 in assay [20] was 0.121 µM (active).
